Key:
Experiment in all cases: PBM binding z-score (relative to random genomic background probes); higher = stronger binding; sequences stand for … in GC…GCGATTGACAGCGTAGAATGAAGG
[1] = system: FXR:RXRa (NR concentration 270 nM, RXRa partner concentration 90 nM)
In short: (§1)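 Binding z-scores were set against random background probes. The data came from custom Agilent 4×180K protein-binding microarrays carrying double-stranded probes with 34-nt variable regions, incubated 1 h with ligand-free nuclear receptor dimers. Partner-specific antibodies detected binding, and scanned fluorescence was regression-normalized.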

[2] = system: LXRa:RXRa (NR concentration 270 nM, RXRa partner concentration 90 nM)
In short: as §1

[3] = system: LXRa homodimer (NR concentration 270 nM)
In short: as §1

[4] = system: LXRb:RXRa (NR concentration 270 nM, RXRa partner concentration 90 nM)
In short: as §1

[5] = system: LXRb homodimer (NR concentration 270 nM)
In short: as §1

[6] = system: PPARa:RXRa (NR concentration 270 nM, RXRa partner concentration 90 nM)
In short: as §1

[7] = system: PPARg:RXRa (NR concentration 180 nM, RXRa partner concentration 90 nM)
In short: as §1

[8] = system: PPARg:RXRa 270nM:90nM, anti-RXR (NR concentration 270 nM, RXRa partner concentration 90 nM)
In short: as §1

[9] = system: PPARg:RXRa 30nM:10nM, anti-RXR (NR concentration 30 nM, RXRa partner concentration 10 nM)
In short: as §1

[10] = system: PPARg:RXRa 90nM:30nM, anti-RXR (NR concentration 90 nM, RXRa partner concentration 30 nM)
In short: as §1

[11] = system: PPARg:RXRa DBDmut IVT, anti-RXR (DBD mutation: RXRa K156A/R161A, NR concentration 270 nM, RXRa partner concentration 90 nM)
In short: as §1

[12] = system: PPARg:RXRa IVT, anti-PPARg (NR concentration 270 nM, RXRa partner concentration 90 nM)
In short: as §1

[13] = system: PPARg DBDmut:RXRa IVT, anti-PPARg (DBD mutation: PPARg1 K132A/R137A, NR concentration 270 nM, RXRa partner concentration 90 nM)
In short: as §1

[14] = system: PPARg DBDmut IVT, anti-PPARg (DBD mutation: PPARg1 K132A/R137A, NR concentration 270 nM)
In short: as §1

[15] = system: PPARg homodimer (NR concentration 180 nM)
In short: as §1

[16] = system: PXR:RXRa (NR concentration 270 nM, RXRa partner concentration 90 nM)
In short: as §1

[17] = system: PXR homodimer (NR concentration 270 nM)
In short: as §1

[18] = system: RARa:RXR (NR concentration 270 nM, RXRa partner concentration 90 nM)
In short: as §1

[19] = system: RARa homodimer (NR concentration 270 nM)
In short: as §1

[20] = system: RARb:RXRa (NR concentration 270 nM, RXRa partner concentration 90 nM)
In short: as §1

TTAGCAAGGTGAAGGTCGTTGATCCCTCTGTAGA
PBM binding z-score [1]: 1.98
PBM binding z-score [2]: 1.6
PBM binding z-score [3]: -0.45
PBM binding z-score [4]: 0.97
PBM binding z-score [5]: -0.841
PBM binding z-score [6]: 2.38
PBM binding z-score [7]: 1.94
PBM binding z-score [8]: 3.32
PBM binding z-score [9]: 1.18
PBM binding z-score [10]: 2.64
PBM binding z-score [11]: 0.732
PBM binding z-score [12]: 2.79
PBM binding z-score [13]: -0.57
PBM binding z-score [14]: -0.963
PBM binding z-score [15]: 0.358
PBM binding z-score [16]: 1.19
PBM binding z-score [17]: -0.023
PBM binding z-score [18]: 1.51
PBM binding z-score [19]: -0.525
PBM binding z-score [20]: 2.03

CCGACTGGGGAAAGGTTACCATAACGCACAGCCA
PBM binding z-score [1]: 0.564
PBM binding z-score [2]: 1.86
PBM binding z-score [3]: 0.0866
PBM binding z-score [4]: 1.75
PBM binding z-score [5]: -0.554
PBM binding z-score [6]: 2.76
PBM binding z-score [7]: 2.69
PBM binding z-score [8]: 3.64
PBM binding z-score [9]: 1.61
PBM binding z-score [10]: 3.26
PBM binding z-score [11]: 0.181
PBM binding z-score [12]: 0.852
PBM binding z-score [13]: -0.712
PBM binding z-score [14]: -0.726
PBM binding z-score [15]: 1.01
PBM binding z-score [16]: 1.26
PBM binding z-score [17]: 0.0491
PBM binding z-score [18]: 1.9
PBM binding z-score [19]: 0.439
PBM binding z-score [20]: 1.74

TGTATGAGGTTATAAGATCAGGGAACGTTGCAAA
PBM binding z-score [1]: 1.68
PBM binding z-score [2]: 1.72
PBM binding z-score [3]: 0.117
PBM binding z-score [4]: 1.22
PBM binding z-score [5]: 0.92
PBM binding z-score [6]: 2.51
PBM binding z-score [7]: 1.04
PBM binding z-score [8]: 1.47
PBM binding z-score [9]: 0.966
PBM binding z-score [10]: 1.2
PBM binding z-score [11]: 0.0132
PBM binding z-score [12]: 0.98
PBM binding z-score [13]: 0.426
PBM binding z-score [14]: 0.745
PBM binding z-score [15]: 0.994
PBM binding z-score [16]: 1.1
PBM binding z-score [17]: -0.0169
PBM binding z-score [18]: 1.62
PBM binding z-score [19]: 0.679
PBM binding z-score [20]: 1.47

TCATCTAGGTAAAGGTGAAAGTCGAACGATATGA
PBM binding z-score [1]: 1.37
PBM binding z-score [2]: 1.5
PBM binding z-score [3]: 0.00636
PBM binding z-score [4]: 1.3
PBM binding z-score [5]: 0.134
PBM binding z-score [6]: 3.3
PBM binding z-score [7]: 3.93
PBM binding z-score [8]: 4.83
PBM binding z-score [9]: 4.58
PBM binding z-score [10]: 4.92
PBM binding z-score [11]: 4.03
PBM binding z-score [12]: 4.69
PBM binding z-score [13]: 1.07
PBM binding z-score [14]: 0.677
PBM binding z-score [15]: 1.57
PBM binding z-score [16]: 0.89
PBM binding z-score [17]: 0.0192
PBM binding z-score [18]: 1.61
PBM binding z-score [19]: 0.277
PBM binding z-score [20]: 2.05

CAAACTAAGTCAAGAGGTCAAAGTCCGCTTCCCG
PBM binding z-score [1]: 5.6
PBM binding z-score [2]: 5.87
PBM binding z-score [3]: 5.56
PBM binding z-score [4]: 5.06
PBM binding z-score [5]: 1.95
PBM binding z-score [6]: 5.52
PBM binding z-score [7]: 4.19
PBM binding z-score [8]: 5.54
PBM binding z-score [9]: 2.73
PBM binding z-score [10]: 4.86
PBM binding z-score [11]: 2.44
PBM binding z-score [12]: 3.45
PBM binding z-score [13]: 0.624
PBM binding z-score [14]: 0.834
PBM binding z-score [15]: 4.63
PBM binding z-score [16]: 5.85
PBM binding z-score [17]: 2.97
PBM binding z-score [18]: 6.57
PBM binding z-score [19]: 2
PBM binding z-score [20]: 4.35

CGTCCAAGGTCAATGCTAGTTCAGTGAAAGCATT
PBM binding z-score [1]: 7.07
PBM binding z-score [2]: 4.94
PBM binding z-score [3]: 1.4
PBM binding z-score [4]: 3.86
PBM binding z-score [5]: 0.707
PBM binding z-score [6]: 4.84
PBM binding z-score [7]: 3.72
PBM binding z-score [8]: 4.27
PBM binding z-score [9]: 1.01
PBM binding z-score [10]: 2.95
PBM binding z-score [11]: 2.97
PBM binding z-score [12]: 3.31
PBM binding z-score [13]: 1.63
PBM binding z-score [14]: 0.145
PBM binding z-score [15]: 3.77
PBM binding z-score [16]: 5.51
PBM binding z-score [17]: 2.79
PBM binding z-score [18]: 4.79
PBM binding z-score [19]: 0.972
PBM binding z-score [20]: 5.1

CAAACTAGGTCACGAAAGGTCTAAGTCGAATGAC
PBM binding z-score [1]: 4.46
PBM binding z-score [2]: 4.6
PBM binding z-score [3]: 0.351
PBM binding z-score [4]: 3.17
PBM binding z-score [5]: 0.461
PBM binding z-score [6]: 5.52
PBM binding z-score [7]: 9.08
PBM binding z-score [8]: 7.4
PBM binding z-score [9]: 5.87
PBM binding z-score [10]: 7.6
PBM binding z-score [11]: 8.65
PBM binding z-score [12]: 9.08
PBM binding z-score [13]: 1.37
PBM binding z-score [14]: 1.82
PBM binding z-score [15]: 2.76
PBM binding z-score [16]: 3.68
PBM binding z-score [17]: 0.0383
PBM binding z-score [18]: 3.59
PBM binding z-score [19]: 0.679
PBM binding z-score [20]: 4.39

Reference: the supplement of paper PMC6555819
